This is an account of results in PubChem BioAssay (EPA / NIEHS).

More than one record can exist for a structure, and the calls need not agree. The source made the active and inactive calls. The calls were made as follows: active = hit-call score of the fitted dose curve at least 0.9, where 1 is the maximum; inactive = score below 0.9.

Sequence of E-selectin (Homo sapiens) (P16581 whole entry, looked up): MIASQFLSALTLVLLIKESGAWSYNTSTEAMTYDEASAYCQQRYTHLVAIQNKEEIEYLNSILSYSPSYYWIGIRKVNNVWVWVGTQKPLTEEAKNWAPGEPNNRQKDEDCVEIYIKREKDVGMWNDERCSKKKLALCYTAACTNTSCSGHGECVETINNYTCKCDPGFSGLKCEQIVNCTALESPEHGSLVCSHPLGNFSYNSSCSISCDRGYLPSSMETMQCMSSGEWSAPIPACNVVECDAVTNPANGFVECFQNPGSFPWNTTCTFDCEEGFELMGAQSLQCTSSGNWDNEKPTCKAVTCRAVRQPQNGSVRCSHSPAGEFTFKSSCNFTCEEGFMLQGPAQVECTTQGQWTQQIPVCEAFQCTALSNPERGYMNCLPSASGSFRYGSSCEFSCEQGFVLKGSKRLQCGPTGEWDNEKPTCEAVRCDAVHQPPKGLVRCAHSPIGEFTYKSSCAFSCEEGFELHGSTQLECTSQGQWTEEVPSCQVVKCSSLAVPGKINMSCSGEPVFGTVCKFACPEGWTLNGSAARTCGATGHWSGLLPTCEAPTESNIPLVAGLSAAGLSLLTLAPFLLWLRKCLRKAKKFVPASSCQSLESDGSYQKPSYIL

Read-out in the assay: E-selectin (Homo sapiens) (UniProt P16581)
In words: BSK_SAg_Eselectin: BioMAP Diversity Plus: SAg Assay for Eselectin Biomarker Activity (AID 2283091). The conditions noted are these: primary human HUVEC with PBMC; actives raise or lower the signal. The procedure:
BSK_SAg is a cell-based, multiplexed-readout assay that uses umbilical vein endothelium and peripheral blood mononuclear cells, a human vascular primary cell co-culture, with measurements taken at 24 hours after chemical dosing in a 96-well plate.BSK_SAg_Eselectin is an assay component measured in the BSK_SAg assay. It measures E-selectin antibody related to regulation of gene expression using ELISA technology.Data from the assay component BSK_SAg_Eselectin was analyzed into 1 assay endpoint. This assay endpoint, BSK_SAg_Eselectin, was analyzed with bidirectional fitting relative to DMSO as the negative control and baseline of activity. Using a type of binding reporter, gain or loss-of-signal activity can be used to understand changes in the signaling as they relate to the gene SELE. Furthermore, this assay endpoint can be referred to as a primary readout, because this assay has produced multiple assay endpoints where this one serves a signaling function. To generalize the intended target to other relatable targets, this assay endpoint is annotated to the cell adhesion molecules intended target family, where the subfamily is selectins.
The levels of cell surface (or secreted, indicated by the prefix "s") biomarker endpoints were measured by ELISA. Overt cytotoxicity to cells in confluent adherent cultures (all systems other than the BT system) was assessed by measuring total protein levels using sulforhodamine B (SRB) staining in parallel cultures at the time of biomarker measurements, indicated as SRB endpoints. For proliferation assays for adherent cell types, individual cell types are cultured at sub-confluence and relative cell numbers quantified by SRB staining at time points optimized for each system (48 h: 3C and CASM3C systems; 72 h: BT and HDF3CGF systems; 96 h: SAg system). SRB was performed by staining cells with 0.1% SRB after fixation with 10% TCA and reading wells at 560 nm.Viability and proliferation of PBMC (T cells) was quantified by Alamar Blue reduction for the SAg and BT systems. For PBMC viability (referred to as PBMC Cytotoxicity within the assay endpoint names), cells were plated (75,000/well in a 96-well plate) and then chemical samples added for 1 h before addition of activators, SEB and TSST-1 (20 ng/mL final concentration each). Cells were incubated for 90 h. Then, Alamar Blue (20 uL/well) (Invitrogen, Cat DAL1100) was added for 6 h, and the plates were read with a fluorescence microplate reader at 546/580 nm (excitation/emission). For PBMC proliferation, cells were plated and activated as above but incubated for only 16 h prior to addition of Alamar Blue. Plates were read after 6 h.
As for `COC(=O)c1ccccc1S(=O)(=O)NC(=O)Nc1nc(C)nc(OC)n1`, the outcome was inactive.

As for `CC(C)OC(=O)Nc1cccc(Cl)c1`, the result was inactive.

Consider `CC(C)(C)C(O)C(Oc1ccc(Cl)cc1)n1cncn1` (stereo not given), for which the half-maximal activity concentration (AC50) is 12.9 µM (active) and the outcome was inactive.

For `O=C(O)CCCOc1ccc(Cl)cc1Cl`, the outcome was inactive.

Take `O=C(NC(=O)c1c(F)cccc1F)Nc1ccc(OC(F)(F)C(F)OC(F)(F)F)c(Cl)c1` (stereo not given): the AC50 was 9.18 µM (active).

For the molecule `CNC(=O)/C=C(\C)OP(=O)(OC)OC`, the outcome was inactive.

As for `COP(=S)(OC)Oc1ccc(SC)c(C)c1`, the AC50 is 33.6 µM (active).

As for `COP(=S)(OC)Oc1ccc([N+](=O)[O-])cc1`, the AC50 is 30.9 µM (active).

For the molecule `CCC(C)(C)C(=O)OC1=C(c2ccc(Cl)cc2Cl)C(=O)OC12CCCCC2`, the AC50 is 11.5 µM (active).

As for `Cc1cc(C)nc(NC(=O)NS(=O)(=O)c2ccccc2C(=O)OC2COC2)n1`, the result was inactive.

`CNC(=O)Oc1cccc(N=CN(C)C)c1`: the AC50 was 18.7 µM (active).

As to `COc1nn(CSP(=S)(OC)OC)c(=O)s1`, the result was inactive.

In the case of `CNC(=O)Oc1ccccc1OC(C)C`, the outcome was inactive.

With `CNC(=O)CSP(=S)(OC)OC`, the outcome was inactive.

For `O=S(=O)(O)C(F)(F)C(F)(F)C(F)(F)C(F)(F)C(F)(F)C(F)(F)C(F)(F)C(F)(F)F`, the outcome was inactive and the AC50 was 20 µM (active).

As for `O=[N+]([O-])/N=C1\NCCN1Cc1ccc(Cl)nc1`, the result was inactive.

Turning to `CC[C@H](C)[C@H]1O[C@]2(C=C[C@@H]1C)C[C@@H]1C[C@@H](C/C=C(\C)[C@@H](O[C@H]3C[C@H](OC)[C@@H](O[C@H]4C[C@H](OC)[C@@H](O)[C@H](C)O4)[C@H](C)O3)[C@@H](C)/C=C/C=C3\CO[C@@H]4[C@H](O)C(C)=C[C@@H](C(=O)O1)[C@]34O)O2` (tested in a mixture with another compound), the AC50 is 5.19 µM (active).

As for `CCc1ccc(C(=O)NN(C(=O)c2cc(C)cc(C)c2)C(C)(C)C)cc1`, the AC50 was 9.03 µM (active).

In the case of `CC1(C)C(C=C(Cl)Cl)C1C(=O)OC(C#N)c1ccc(F)c(Oc2ccccc2)c1` (stereo not given), the result was inactive.

On to `Oc1ccc(Cl)cc1Cc1ccccc1`, for which the AC50 was 32.5 µM (active) [middle of 5 runs].

Turning to `CCC(C)(NC(=O)c1cc(Cl)c(C)c(Cl)c1)C(=O)CCl` (stereo not given), the AC50 was 7.45 µM (active).

On to `N#CN`, for which the outcome was inactive.

Consider `CC(C)N(C(=O)COc1nnc(C(F)(F)F)s1)c1ccc(F)cc1`, for which the result was inactive.

On to `Cc1[nH]c(=O)n(C(C)(C)C)c(=O)c1Cl`, for which the AC50 is 20 µM (active).

With `O=[N+]([O-])c1c(Cl)c(Cl)c(Cl)c(Cl)c1Cl`, the AC50 was 20 µM (active).

Take `C#CCN1C(=O)COc2cc(F)c(N3C(=O)C4=C(CCCC4)C3=O)cc21`: the concentration at half-maximal activity (AC50) was 16.3 µM (active).

Turning to `CCC(C)Nc1c([N+](=O)[O-])cc(C(C)(C)C)cc1[N+](=O)[O-]` (stereo not given), the AC50 was 11.9 µM (active).

`CCCN(CCOc1c(Cl)cc(Cl)cc1Cl)C(=O)n1ccnc1`: the AC50 is 20.6 µM (active).

Take `CC1(c2ccc(Oc3ccccc3)cc2)OC(=O)N(Nc2ccccc2)C1=O` (stereo not given): the AC50 was 15.6 µM (active).

For the molecule `CCOc1nc(NC)nc(NC(=O)NS(=O)(=O)c2ccccc2C(=O)OC)n1`, the result was inactive.

On to `CCS(=O)(=O)c1cccnc1S(=O)(=O)NC(=O)Nc1nc(OC)cc(OC)n1`, for which the result was inactive.

With `CCN(CC)C(=O)SCc1ccc(Cl)cc1`, the result was inactive.

Turning to `CC(C)(C)C(O)/C(=C\c1ccc(Cl)cc1Cl)n1cncn1` (stereo not given), the AC50 is 27.3 µM (active).

Turning to `CCOC1Oc2ccc(OS(C)(=O)=O)cc2C1(C)C` (stereo not given), the AC50 was 23.5 µM (active).

As to `ClC1C(Cl)C(Cl)C(Cl)C(Cl)C1Cl` (stereo not given), the outcome was inactive.

Consider `CN1CSC(=S)N(C)C1`, for which the AC50 was 19.8 µM (active).

In the case of `O=C1c2ccccc2C(=O)N1SC(Cl)(Cl)Cl`, the result was inactive.

Take `COC(=O)c1ccccc1S(=O)(=O)NC(=O)N(C)c1nc(C)nc(OC)n1`: the outcome was inactive.

What is called AC50 is the concentration giving half of the maximal activity seen.
